About 7,900 targets were measured; listed, in parts, are those with a hit and a random draw of the rest. About 0.6% of all pairs of compound and target were hits.
Compound: C1=CC(=C(C=C1Cl)C2=NC3=NC=CN=C3C(=N2)NC4=CC=NC=C4)F
Assay: log2 fold change, soluble protein after heating vs DMSO (PISA); higher = thermal stabilisation; K562 cells, 10 uM, 30 min; active = over 0.2 and 3.5 SD of the protein, either way, in both replicates (recomputed)
Method in brief: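 Quantification of soluble protein used TMTpro 16plex LC-MS/MS, with channel sums equalised. Samples were the supernatant after 21,000xg for 90 min of pooled aliquots from K562 cells (2×10^6 cells/mL) treated with 10 μM compound for 30 min, heated for 3 min over 48°C-58°C, and extracted in PBS with 0.5% NP-40 at 4°C. Values, from duplicates, describe thermal stability against control samples on a log2 fold-change scale.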

UniProt Q5NDL2, sequence (Q5NDL2 whole entry, looked up): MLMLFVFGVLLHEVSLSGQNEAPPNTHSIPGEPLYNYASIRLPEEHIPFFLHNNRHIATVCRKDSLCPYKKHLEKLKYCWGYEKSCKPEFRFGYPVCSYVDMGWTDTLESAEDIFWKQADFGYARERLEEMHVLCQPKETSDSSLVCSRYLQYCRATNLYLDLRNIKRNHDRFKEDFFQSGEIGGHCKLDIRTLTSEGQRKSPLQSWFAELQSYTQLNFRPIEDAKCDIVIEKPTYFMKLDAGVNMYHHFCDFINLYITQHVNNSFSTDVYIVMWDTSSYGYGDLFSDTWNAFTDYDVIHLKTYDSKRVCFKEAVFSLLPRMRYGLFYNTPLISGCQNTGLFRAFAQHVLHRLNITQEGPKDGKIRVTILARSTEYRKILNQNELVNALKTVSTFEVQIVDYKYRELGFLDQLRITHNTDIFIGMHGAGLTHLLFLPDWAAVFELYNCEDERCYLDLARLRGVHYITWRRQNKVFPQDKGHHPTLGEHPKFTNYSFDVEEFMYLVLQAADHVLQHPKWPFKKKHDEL
UniProt Q14203, sequence (Q14203 whole entry, looked up): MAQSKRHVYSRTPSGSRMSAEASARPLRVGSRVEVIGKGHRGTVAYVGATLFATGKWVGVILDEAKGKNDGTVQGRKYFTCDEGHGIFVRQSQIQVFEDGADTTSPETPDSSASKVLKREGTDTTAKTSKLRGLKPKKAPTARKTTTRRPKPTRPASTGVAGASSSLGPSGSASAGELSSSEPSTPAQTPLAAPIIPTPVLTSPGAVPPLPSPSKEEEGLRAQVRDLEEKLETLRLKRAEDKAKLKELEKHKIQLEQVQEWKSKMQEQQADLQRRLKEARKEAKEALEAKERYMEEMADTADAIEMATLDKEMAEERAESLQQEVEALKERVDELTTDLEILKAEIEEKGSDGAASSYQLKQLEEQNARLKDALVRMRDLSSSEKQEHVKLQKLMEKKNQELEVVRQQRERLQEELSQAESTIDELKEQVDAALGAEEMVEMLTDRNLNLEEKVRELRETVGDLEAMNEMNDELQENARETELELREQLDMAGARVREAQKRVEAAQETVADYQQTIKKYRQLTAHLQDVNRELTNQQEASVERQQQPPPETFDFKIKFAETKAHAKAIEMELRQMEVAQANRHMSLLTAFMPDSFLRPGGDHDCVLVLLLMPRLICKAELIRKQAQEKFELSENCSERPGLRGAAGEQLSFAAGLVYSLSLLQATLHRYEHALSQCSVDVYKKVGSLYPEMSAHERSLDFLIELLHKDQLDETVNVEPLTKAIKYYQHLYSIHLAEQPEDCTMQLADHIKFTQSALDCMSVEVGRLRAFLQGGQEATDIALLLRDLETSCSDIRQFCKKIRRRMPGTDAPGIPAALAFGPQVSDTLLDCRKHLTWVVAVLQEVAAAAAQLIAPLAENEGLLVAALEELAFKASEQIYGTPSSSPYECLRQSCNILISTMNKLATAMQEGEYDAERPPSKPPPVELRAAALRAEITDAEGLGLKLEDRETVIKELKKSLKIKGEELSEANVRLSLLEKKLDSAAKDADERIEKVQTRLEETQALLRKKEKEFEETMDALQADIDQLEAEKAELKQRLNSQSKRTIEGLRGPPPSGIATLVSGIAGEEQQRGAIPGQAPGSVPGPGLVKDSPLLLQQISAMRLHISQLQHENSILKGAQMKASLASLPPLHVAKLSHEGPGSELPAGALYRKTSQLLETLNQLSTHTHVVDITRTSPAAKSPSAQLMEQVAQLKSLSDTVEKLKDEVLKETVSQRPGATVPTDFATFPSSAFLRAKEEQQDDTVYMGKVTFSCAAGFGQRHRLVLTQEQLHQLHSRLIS
UniProt Q96KP1, sequence (Q96KP1 whole entry, looked up): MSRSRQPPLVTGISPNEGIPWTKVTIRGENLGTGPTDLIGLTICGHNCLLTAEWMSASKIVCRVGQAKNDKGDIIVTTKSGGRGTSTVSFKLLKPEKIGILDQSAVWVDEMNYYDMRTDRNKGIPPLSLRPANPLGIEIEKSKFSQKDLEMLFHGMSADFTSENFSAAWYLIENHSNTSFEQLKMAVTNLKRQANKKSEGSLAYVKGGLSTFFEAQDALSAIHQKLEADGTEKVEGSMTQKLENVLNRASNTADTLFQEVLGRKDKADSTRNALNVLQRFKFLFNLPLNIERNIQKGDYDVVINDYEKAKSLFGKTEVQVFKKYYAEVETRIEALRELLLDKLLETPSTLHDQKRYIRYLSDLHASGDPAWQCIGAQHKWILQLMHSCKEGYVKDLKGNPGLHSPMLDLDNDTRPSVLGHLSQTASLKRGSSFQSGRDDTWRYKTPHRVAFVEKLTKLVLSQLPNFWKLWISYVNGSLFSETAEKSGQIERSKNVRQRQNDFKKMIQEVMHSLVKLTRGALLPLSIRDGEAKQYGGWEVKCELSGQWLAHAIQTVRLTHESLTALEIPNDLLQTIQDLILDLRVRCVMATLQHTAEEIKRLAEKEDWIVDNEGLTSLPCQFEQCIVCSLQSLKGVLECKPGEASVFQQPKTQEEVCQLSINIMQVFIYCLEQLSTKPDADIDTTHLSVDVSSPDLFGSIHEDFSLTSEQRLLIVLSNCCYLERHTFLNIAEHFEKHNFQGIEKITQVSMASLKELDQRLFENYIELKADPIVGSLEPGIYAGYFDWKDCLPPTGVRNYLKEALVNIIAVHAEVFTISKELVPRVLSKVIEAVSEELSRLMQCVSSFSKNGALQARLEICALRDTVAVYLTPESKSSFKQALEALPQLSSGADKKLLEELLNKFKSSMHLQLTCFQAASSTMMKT
UniProt Q8N6R0, sequence (Q8N6R0 whole entry, looked up): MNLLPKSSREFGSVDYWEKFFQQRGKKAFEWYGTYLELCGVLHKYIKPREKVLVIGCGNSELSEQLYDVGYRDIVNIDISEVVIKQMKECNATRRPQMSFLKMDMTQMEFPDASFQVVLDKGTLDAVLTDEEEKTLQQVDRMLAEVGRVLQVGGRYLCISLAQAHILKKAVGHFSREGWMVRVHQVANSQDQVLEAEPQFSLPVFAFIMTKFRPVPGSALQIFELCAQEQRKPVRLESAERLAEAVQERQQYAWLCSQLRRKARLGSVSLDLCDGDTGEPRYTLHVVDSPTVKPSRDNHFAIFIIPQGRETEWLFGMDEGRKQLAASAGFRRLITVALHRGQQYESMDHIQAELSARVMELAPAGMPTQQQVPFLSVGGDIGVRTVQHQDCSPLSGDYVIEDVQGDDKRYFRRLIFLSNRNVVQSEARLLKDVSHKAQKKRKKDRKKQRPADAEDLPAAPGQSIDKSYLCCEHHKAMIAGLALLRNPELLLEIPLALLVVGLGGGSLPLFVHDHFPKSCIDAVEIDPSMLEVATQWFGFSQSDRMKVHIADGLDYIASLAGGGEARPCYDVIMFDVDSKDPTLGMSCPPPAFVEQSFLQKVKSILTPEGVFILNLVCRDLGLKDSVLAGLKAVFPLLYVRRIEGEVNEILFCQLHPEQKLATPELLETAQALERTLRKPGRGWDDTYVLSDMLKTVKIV
UniProt Q0VG06, sequence (Q0VG06 whole entry, looked up): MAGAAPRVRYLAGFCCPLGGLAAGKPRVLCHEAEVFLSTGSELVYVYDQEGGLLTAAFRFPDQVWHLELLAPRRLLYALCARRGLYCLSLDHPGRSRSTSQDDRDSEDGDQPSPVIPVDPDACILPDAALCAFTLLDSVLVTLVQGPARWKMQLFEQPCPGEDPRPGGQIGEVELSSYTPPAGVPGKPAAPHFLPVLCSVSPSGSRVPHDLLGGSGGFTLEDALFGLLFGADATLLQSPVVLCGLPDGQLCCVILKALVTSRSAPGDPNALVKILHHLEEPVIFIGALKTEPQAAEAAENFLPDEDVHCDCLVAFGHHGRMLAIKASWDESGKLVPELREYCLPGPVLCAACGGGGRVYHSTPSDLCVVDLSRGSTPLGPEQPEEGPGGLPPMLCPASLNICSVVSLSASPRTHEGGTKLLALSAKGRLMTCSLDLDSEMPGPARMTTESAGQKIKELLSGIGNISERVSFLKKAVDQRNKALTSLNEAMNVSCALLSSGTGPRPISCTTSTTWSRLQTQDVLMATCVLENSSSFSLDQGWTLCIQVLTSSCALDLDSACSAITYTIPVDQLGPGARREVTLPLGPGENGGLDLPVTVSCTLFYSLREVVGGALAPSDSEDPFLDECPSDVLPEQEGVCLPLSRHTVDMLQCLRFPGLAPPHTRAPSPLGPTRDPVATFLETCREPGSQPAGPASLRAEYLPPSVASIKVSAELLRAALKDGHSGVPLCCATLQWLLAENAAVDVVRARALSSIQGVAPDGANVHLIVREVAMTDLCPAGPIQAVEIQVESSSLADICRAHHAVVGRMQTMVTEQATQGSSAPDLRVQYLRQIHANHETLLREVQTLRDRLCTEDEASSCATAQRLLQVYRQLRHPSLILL
UniProt Q6UX04, sequence (Q6UX04 whole entry, looked up): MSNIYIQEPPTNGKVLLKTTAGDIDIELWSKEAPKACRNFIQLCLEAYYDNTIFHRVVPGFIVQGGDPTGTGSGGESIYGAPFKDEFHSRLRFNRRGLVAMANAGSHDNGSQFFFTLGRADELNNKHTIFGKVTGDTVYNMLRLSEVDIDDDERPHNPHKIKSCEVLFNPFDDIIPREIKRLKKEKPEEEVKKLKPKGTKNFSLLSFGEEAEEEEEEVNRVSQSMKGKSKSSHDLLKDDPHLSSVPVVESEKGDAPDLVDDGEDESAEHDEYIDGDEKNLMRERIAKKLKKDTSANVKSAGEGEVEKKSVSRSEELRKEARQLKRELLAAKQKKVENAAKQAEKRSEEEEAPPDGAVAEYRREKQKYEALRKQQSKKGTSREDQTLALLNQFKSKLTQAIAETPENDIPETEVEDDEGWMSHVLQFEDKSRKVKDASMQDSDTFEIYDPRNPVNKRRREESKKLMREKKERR
UniProt Q9NSI2, sequence (Q9NSI2 whole entry, looked up): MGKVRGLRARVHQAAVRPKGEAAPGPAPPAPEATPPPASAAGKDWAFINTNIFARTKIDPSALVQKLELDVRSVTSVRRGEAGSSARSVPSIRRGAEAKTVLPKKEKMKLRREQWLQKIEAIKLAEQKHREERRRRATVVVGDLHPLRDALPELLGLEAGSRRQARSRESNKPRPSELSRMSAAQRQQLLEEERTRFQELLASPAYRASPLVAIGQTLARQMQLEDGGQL

log2 fold change, inactive:
EOGT (UniProt Q5NDL2) -0.032
CUEDC2 (UniProt Q9H467) 0.047
DDX5 (UniProt P17844) 0.072
EIF4E2 (UniProt O60573) -0.026
ERLIN1 (UniProt O75477) -0.097
EEF1AKNMT (UniProt Q8N6R0) 0.008
EIF4A1 (UniProt P60842) 0.047
DCTPP1 (UniProt Q9H773) 0.14
DNAJB12 (UniProt Q9NXW2) 0.003
DDX4 (UniProt Q9NQI0) -0.23
EXOC2 (UniProt Q96KP1) -0.027
DMAC1 (UniProt Q96GE9) 0.128
EEA1 (UniProt Q15075) 0.046
DDX46 (UniProt Q7L014) 0.134
CYP51A1 (UniProt Q16850) -0.248
DCTN1 isoform 4 (UniProt Q14203) -0.053
CWC27 (UniProt Q6UX04) 0.055
DNAJC19 (UniProt Q96DA6) 0.055
DUS2 (UniProt Q9NX74) 0.043
ECH1 (UniProt Q13011) 0.243
DBT (UniProt P11182) -0.021
FAAP100 (UniProt Q0VG06) 0.246
FAM207A (UniProt Q9NSI2) -0.039

From the supplement of paper PMC10849652
